Source: PubChem BioAssay (NCI)
The panel holds about 83,000 compounds, 20% with a hit somewhere; the sample as a whole holds those more often.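 Method: cells in 96-well plates; compound added at one concentration; 48 h incubation; percent growth measured; values under 10 scored active.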 The source made the active and inactive calls.

system: MDA-MB-468 breast; test: NCI-60 one-dose screen, 48 h (100 = growth as untreated, 0 = no growth, -100 = all killed); conditions: 10 µM unless noted
Method: Growth inhibition of the MDA-MB-468 human Breast tumor cell line is measured as a screen for anti-cancer activity. Cells are grown in 96 well plates and exposed to the test compound for 48 hours. Compounds are tested at a single concentration, which is 10^-5 M for most compounds. The reported endpoint is percent growth (GI% or GIPRCNT), where numbers from 0 - 100% represent growth inhibition, and numbers from -100% - 0 represent cell death. For example, a value of 40 represents 60% growth inhibition. A value of 0 means no net growth occurred over the course of the experiment. A value of -40 indicates 40% of cells at the beginning of the experiment died by the end of the experiment. A value of -100 means all cells are dead at the end of the experiment.
NCI-60 Human Tumor Cell Lines Screen was performed using the standard one-dose NCI protocol, which is described in more detail at https://dtp.cancer.gov/discovery_development/nci-60/default.htm.
Compounds with GIPRCNT values below 10 were considered active. Activity score was based on GIPRCNT using the following formula: […]
Score is 0 for GIPRCNT values of 100 or above, 50 for GIPRCNT values of 0, and 100 for GIPRCNT values of -100.

| SMILES | growth |
| --- | --- |
| O=[N+]([O-])c1ccc(/C=C/c2nc3ccccc3n3c(=S)[nH]nc23)cc1 | 66.5% (inactive) |
| O=c1[nH]c2ccccc2cc1CSc1cccc(Nc2nccc(-c3ccc4ccccc4c3)n2)c1 | 80.4% (inactive) |
| O=C1c2c(c3c4cc(F)ccc4oc3c3[nH]c4ccc(Br)cc4c23)C(=O)N1O | 46.4% (inactive) |
| CCCSc1nc(NCCc2c[nH]c3ccccc23)c(C#N)c(-c2ccc(F)cc2)n1 | 44.4% (inactive) |
| N#Cc1c(-c2cccc(Cl)c2Cl)cc(-c2ccc3ccccc3c2)[nH]c1=O | 71.4% (inactive) |
| COc1ccc2nc(Nc3cccc(NC(=O)c4ccc(CN5CCCN(C)CC5)c(C(F)(F)F)c4)c3)ccc2c1 | -71.1% (active) |
| O=C(/C=C/c1ccc(-c2ccccc2)cc1)c1nc2ccccc2n1Cc1ccc(F)cc1 | 25.8% (inactive) |
| COc1cc2c(c(OC)c1OC)C(=O)CC(c1cccc(NC(=O)c3cc([N+](=O)[O-])ccc3Cl)c1)O2 (stereo not given) | -13.7% (active) |
| Cc1ccc(NC(=O)[C@]23CCC(C)(C)CC2C2=CCC4[C@@]5(C)C[C@@H](O)[C@H](O)[C@@](C)(CO)C5CC[C@@]4(C)[C@]2(C)CC3)cc1 (stereo not given in full) | 0.813% (active) |
| Cc1cc(C)cc(C(=O)Nc2cccc(-c3cn(-c4ccc(S(N)(=O)=O)cc4)nn3)c2)c1 | 41% (inactive) |
| CCCSc1nc(Nc2ccc(S(N)(=O)=O)cc2)c(C#N)c(-c2cc(OC)c(OC)c(OC)c2)n1 | 30.5% (inactive) |
| N=C1N=C(SCc2nc3ccccc3[nH]2)NC(=O)/C1=C/c1ccc(Cl)cc1 | 116% (inactive) |
| CC(=O)/C=C/c1cccc2c1C(=O)NC(C)(c1cc3cc(Br)ccc3oc1=O)N2 (stereo not given) | -6.53% (active) |
| O=C(COc1ccc(NC(=O)Nc2ccc(Cl)cc2)cc1)N/N=C/c1ccccc1 | -94.4% (active) |
| Cc1ccc([C@H]2C(C(=O)c3ccc(Cl)cc3)C3(N[C@@H]2c2ccccc2)C(=O)Nc2ccccc23)cc1 (stereo not given in full) | 1.9% (active) |
| CN(C)c1nc(NCCNS(=O)(=O)c2ccc(C3=Nc4c(N)nc(N)nc4NC(c4ccc(Cl)cc4)C3)cc2)nc(Nc2ccc(F)cc2)n1 (stereo not given) | -35.5% (active) |
| COc1ccc(/C=C/c2nc3ccccc3nc2Nc2cccc(C)c2)cc1 | 101% (inactive) |
| COc1ccc(-c2nc3cc(C)ccc3n2CC(=O)N=Nc2c(O)[nH]c3ccc(OC)cc23)cc1 | -77.1% (active) |
| CCOC(=O)C1=C(N)N(c2ccccc2)C2=C(C(=O)CC(C)(C)C2)C1c1ccc(Cl)cc1Cl (stereo not given) | 3.8% (active) |
| COc1ccc(C2CC(c3ccc(S(=O)(=O)NCCNc4nc(Nc5ccc(F)cc5)nc(N(C)C)n4)cc3)=Nc3c(N)nc(N)nc3N2)cc1 (stereo not given) | 8.63% (active) |

| SMILES | growth |
| --- | --- |
| COc1ccc(NC(=O)[C@@H](N)Cc2ccccc2)cc1C(=O)Nc1cccc(C2CC(=O)c3c(cc(OC)c(OC)c3OC)O2)c1 (stereo not given in full) | 44.3% (inactive) |
| CSc1ccc(C(=O)Nc2ccc3nn(/C(C#N)=C/c4ccccn4)nc3c2)cc1 | -90.7% (active) |
| Nc1cccc(SCc2cc3ccccc3[nH]c2=O)c1 | 45.9% (inactive) |
| CC(C)c1sc(NC(=O)c2cc(NC(=O)c3cc(NC(=O)c4nccn4C)cn3C)cn2C)nc1C(=O)NCCCN(C)C | 65.3% (inactive) |
| N#Cc1c(-c2ccc(Br)cc2)nc2n[nH]c(-c3ccc(Br)cc3)c2c1-c1ccc(C(F)(F)F)cc1 | -4.16% (active) |
| C=C1CC[C@@H]2[C@]3(C)COC(c4cn[nH]c4-c4cccc(Br)c4)O[C@@H]3CC[C@@]2(C)[C@@H]1C/C=C1/C(=O)OCC1O (stereo not given in full) | -95.4% (active) |
| CC(=O)OC[C@@]1(C)C2CC[C@]3(C)C(CC=C4C5CC(C)(C)CC[C@]5(C(=O)Nc5ccc(F)cc5)CC[C@]43C)[C@@]2(C)C[C@@H](OC(C)=O)[C@@H]1OC(C)=O (stereo not given in full) | 5.58% (active) |
| CC12CC[C@@H]3[C@]4(C)COC(c5cn[nH]c5-c5cccc(Br)c5)O[C@@H]4CC[C@@]3(C)[C@@H]1CC(C1=CCOC1=O)O2 (stereo not given in full) | 17.4% (inactive) |
| CN(C)CCCNC(=O)c1cc(NC(=O)c2cc(NC(=O)c3ccc(/C=C/c4ccccc4)cc3)cn2C)cn1C | 37.4% (inactive) |
| CCN(CC)c1ccc(/C=N/Nc2nc(-c3ccc(C)cc3)cs2)c(O)c1 | 66.7% (inactive) |
| COc1ccc2c(c1)c(-c1cc3nc(-c4cn(C)c5ncc(Br)cc45)cc(N)n3n1)cn2C | -81.4% (active) |
| COc1ccc(-c2ccnc(SCc3cc4cc(Cl)ccc4[nH]c3=O)n2)cc1 | 54.9% (inactive) |
| COCOc1cc2c(=O)c(C)c(C(=O)N[C@@H](Cc3ccccc3)C(O)C(=O)NCc3ccccc3)oc2cc1OC (stereo not given in full) | 13.9% (inactive) |
| COc1ccc(C(=O)/C=C/c2cccc(Br)c2)cc1S(N)(=O)=O | -53.9% (active) |
| COc1ccc(NC(=O)Cn2c3c(sc2=O)[C@H]2[C@@H](O)[C@@H](O)[C@H](O)[C@@H]2CS3)cc1 | 107% (inactive) |
| Cc1cc2c(cc1Cl)C(=O)/C(=C/c1ccc(F)cc1)O2 | 91.1% (inactive) |
| C=C1CC[C@@H]2[C@]3(C)COC(c4cn(-c5ccccc5)nc4-c4cccc([N+](=O)[O-])c4)O[C@@H]3CC[C@@]2(C)[C@@H]1C/C=C1/C(=O)OC[C@H]1O (stereo not given in full) | -69.7% (active) |
| O=C(O)c1ccc(-c2ccc(/C=N/NC(=O)c3[nH]c4ccc(Br)cc4c3-c3ccccc3)s2)cc1 | 3.12% (active) |
| COc1ccc2c(c1)c(-c1cc(N)n3nc(-c4cn(C)c5ccccc45)cc3n1)cn2C | -34.6% (active) |
| COc1ccc2cc([C@H](C)C(=O)N/N=C/c3ccc(Br)cc3)ccc2c1 | 100% (inactive) |
